# Laboratory results reported in PubChem BioAssay (NCATS).
# Several values for one entry are separate records, joined by “and”; a condition that tells them apart may be missing. Identical values can stand only once. Inconclusive results are not listed. Entries that show only a call come without a potency. Activity calls are given as the source filed them. Unless noted, the call rests on the fitted dose curve; in most records, active means well fitted curve in the direction sought with a large enough effect; inconclusive means small, poorly fitted or top-dose-only effect, or another doubt; inactive means no such curve, though single readings can be large; an effect the other way counts as inactive or inconclusive.
# Experiments:
# [1] = biological target: Calcium and integrin-binding protein 1 (Homo sapiens) (UniProt Q99828); assay: Primary qHTS for Identification of Calcium Integrin Binding Protein 1 (CIB1) Competitor (AID 1508620);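 further: GST tagged CIB1 binding a fluorescein labelled alphaIIb integrin peptide tracer; top concentration of the series differs between compounds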
# Procedure, shortened: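 CIB1-GST (1 uM final) and compound incubated 15 min at room temperature before adding FITC-alphaIIb peptide tracer (100 nM final). Competition for binding read by fluorescence polarization (ex 480, em 540) after another 15 min at room temperature.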
# [2] = biological target: Cytochrome P450 2D6 (Homo sapiens) (UniProt P10635); assay: Cytochrome P450 family 2 subfamily D member 6 (CYP2D6) small molecule antagonists: luciferase biochemical (cell-free) qHTS assay (AID 1645840; active means well fitted curve in the direction sought with a large enough effect in the repeat runs; an effect the other way counts as inactive or inconclusive; further: nearly all actives have a fitted effect of over 55% in size; further: potency means the concentration at half of the fitted maximal effect)
# Procedure, shortened: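 P450-Glo luminescent screen: recombinant CYP2D6 enzyme–proluciferin substrate mix preincubated with compound 10 min at room temperature, then NADPH regeneration added for 1 h at room temperature. Detection reagent added for 20 min; luciferin light read as relative luminescence units.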
# [3] = biological target: Cytochrome P450 2C9 (Homo sapiens) (UniProt P11712); assay: Cytochrome P450 family 2 subfamily C member 9 (CYP2C9) small molecule antagonists: luciferase biochemical (cell-free) qHTS assay (AID 1645842; active means well fitted curve in the direction sought with a large enough effect in the repeat runs; an effect the other way counts as inactive or inconclusive; further: nearly all actives have a fitted effect of over 55% in size; further: potency means the concentration at half of the fitted maximal effect)
# Procedure, shortened: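 Luminescence, after 20 min with luciferin detection reagent, reflected CYP2C9 turnover during a 1 h NADPH-driven reaction at 37C. Enzyme-substrate mix contained 0.4% bovine serum albumin and was preincubated with compound 10 min at room temperature.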
# [4] = Primary qHTS for inhibitors of nuclear receptor binding SET domain protein 2 (NSD2) in an isogenic RCH-ACV NSD2 p.E1099K mutant (9B) (AID 1645876); further: potency means the concentration at half of the fitted maximal effect; nearly all actives have a fitted effect of over 70% in size
# [5] = Primary qHTS for inhibitors of nuclear receptor binding SET domain protein 2 (NSD2) in an RCH-ACV wild type WT cells (2C) (AID 1645877); further: nearly all actives have a fitted effect of over 70% in size; further: potency means the concentration at half of the fitted maximal effect
# [6] = Primary qHTS for small molecule stabilizers of the endoplasmic reticulum resident proteome: Secreted ER Calcium Modulated Protein (SERCaMP) assay (AID 1508630)
# Procedure, shortened: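 GLuc-SERCaMP-expressing SH-SY5Y cells, pretreated 16 h with compound, are challenged with thapsigargin to empty ER calcium stores; after 4 h, coelenterazine is added directly to the medium and luminescence is imaged.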
# [7] = biological target: Rap guanine nucleotide exchange factor 3 (Homo sapiens) (UniProt O95398); assay: Confirmatory qHTS for agonist of cAMP-regulated guanine nucleotide exchange factor 3 (EPAC1) (AID 1645881);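 further: EPAC1 catalysed release of BODIPY-GDP from Rap1B seen as fluorescence loss; nearly all actives have a fitted effect of over 75% in size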
# [8] = biological target: Rap guanine nucleotide exchange factor 4 (Homo sapiens) (UniProt Q8WZA2); assay: Confirmatory qHTS for agonist of cAMP-regulated guanine nucleotide exchange factor 4 (EPAC2) (AID 1645884);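 further: nucleotide exchange releases bodipy-GDP from Rap1 and this lowers its fluorescence; nearly all actives have a fitted effect of over 65% in size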
# [9] = biological target: Rap guanine nucleotide exchange factor 4 (Homo sapiens) (UniProt Q8WZA2); assay: Confirmatory qHTS for antagonist of cAMP-regulated guanine nucleotide exchange factor 4 (EPAC2) (AID 1645885); further: potency means the concentration at half of the fitted maximal effect; nearly all actives have a fitted effect of over 25% in size
# [10] = A High-Content qHTS Against Drug Library for the Identification of Small Molecules that Inhibit DYT1 Early Onset Primary Dystonia-Associated Cell Pathology (AID 1645839; calls by dose curve; further: series mostly up to about 46 µM)
# Procedure, shortened: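 In this high-content image screen, delE TorsinA mislocalization in inducible Flp-In 293 cells is scored as %pathology, with cell count serving as the counterscreen. Compound exposure lasts 48 h under tetracycline induction in reduced-serum medium.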
# Sequence of Cytochrome P450 2D6 (Homo sapiens) (P10635 whole entry, looked up): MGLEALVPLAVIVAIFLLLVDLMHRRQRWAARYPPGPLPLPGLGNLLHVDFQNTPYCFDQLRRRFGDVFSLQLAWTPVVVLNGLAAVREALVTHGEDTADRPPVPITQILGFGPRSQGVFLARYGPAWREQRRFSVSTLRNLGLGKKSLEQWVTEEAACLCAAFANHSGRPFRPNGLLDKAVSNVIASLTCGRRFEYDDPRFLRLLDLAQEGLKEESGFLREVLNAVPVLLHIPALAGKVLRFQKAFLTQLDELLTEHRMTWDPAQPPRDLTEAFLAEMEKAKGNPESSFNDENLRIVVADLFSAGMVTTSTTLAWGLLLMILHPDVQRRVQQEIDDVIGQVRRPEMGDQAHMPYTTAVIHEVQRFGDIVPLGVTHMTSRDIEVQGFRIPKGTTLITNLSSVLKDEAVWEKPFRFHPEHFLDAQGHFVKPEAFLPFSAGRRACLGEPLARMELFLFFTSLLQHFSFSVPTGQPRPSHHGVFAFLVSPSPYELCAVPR
# Sequence of Cytochrome P450 2C9 (Homo sapiens) (P11712 whole entry, looked up): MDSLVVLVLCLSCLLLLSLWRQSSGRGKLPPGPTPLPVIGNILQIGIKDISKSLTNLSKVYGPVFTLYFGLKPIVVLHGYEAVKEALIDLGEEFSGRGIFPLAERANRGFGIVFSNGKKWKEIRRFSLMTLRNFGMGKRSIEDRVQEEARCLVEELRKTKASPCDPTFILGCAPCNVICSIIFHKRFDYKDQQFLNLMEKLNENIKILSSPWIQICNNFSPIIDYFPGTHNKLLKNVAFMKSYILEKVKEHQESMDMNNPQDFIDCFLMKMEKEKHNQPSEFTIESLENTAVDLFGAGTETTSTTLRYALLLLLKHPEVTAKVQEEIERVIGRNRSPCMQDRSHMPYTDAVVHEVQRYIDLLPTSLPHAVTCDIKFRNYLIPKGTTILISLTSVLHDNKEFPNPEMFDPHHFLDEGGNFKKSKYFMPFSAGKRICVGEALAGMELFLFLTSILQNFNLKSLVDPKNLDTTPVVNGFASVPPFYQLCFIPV
# Sequence of Calcium and integrin-binding protein 1 (Homo sapiens) (Q99828 whole entry, looked up): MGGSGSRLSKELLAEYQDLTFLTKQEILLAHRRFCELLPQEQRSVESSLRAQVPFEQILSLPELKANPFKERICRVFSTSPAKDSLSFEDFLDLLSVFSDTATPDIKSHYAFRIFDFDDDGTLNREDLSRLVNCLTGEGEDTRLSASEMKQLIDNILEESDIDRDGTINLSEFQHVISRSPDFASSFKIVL
# Sequence of Rap guanine nucleotide exchange factor 4 (Homo sapiens) (Q8WZA2 whole entry, looked up): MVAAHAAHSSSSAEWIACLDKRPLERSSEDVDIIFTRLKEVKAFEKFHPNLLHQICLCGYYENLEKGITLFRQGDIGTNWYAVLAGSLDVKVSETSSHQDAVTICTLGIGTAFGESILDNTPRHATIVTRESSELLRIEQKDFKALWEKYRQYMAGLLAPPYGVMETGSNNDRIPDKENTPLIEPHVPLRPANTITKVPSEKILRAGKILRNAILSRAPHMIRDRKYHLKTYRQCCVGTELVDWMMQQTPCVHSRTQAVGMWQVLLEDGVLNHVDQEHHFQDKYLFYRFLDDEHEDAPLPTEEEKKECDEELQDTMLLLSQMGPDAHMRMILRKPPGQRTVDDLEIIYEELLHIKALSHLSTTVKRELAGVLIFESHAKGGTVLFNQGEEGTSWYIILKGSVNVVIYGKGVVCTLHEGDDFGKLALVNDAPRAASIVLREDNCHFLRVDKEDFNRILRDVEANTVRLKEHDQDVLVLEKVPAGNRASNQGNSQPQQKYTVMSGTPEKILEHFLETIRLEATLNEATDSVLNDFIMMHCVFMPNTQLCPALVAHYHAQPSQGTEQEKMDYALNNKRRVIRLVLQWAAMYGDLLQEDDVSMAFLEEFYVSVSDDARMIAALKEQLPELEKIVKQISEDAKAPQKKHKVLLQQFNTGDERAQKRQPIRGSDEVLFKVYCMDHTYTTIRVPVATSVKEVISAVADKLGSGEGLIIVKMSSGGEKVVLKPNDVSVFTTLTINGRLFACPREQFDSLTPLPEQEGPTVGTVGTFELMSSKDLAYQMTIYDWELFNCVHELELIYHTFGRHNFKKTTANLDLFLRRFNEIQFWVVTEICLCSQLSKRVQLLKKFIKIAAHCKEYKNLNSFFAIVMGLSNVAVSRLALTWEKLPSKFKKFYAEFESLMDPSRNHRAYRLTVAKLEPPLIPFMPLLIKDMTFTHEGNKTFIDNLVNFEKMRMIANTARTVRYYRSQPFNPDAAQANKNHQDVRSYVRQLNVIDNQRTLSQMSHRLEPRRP
# Sequence of Rap guanine nucleotide exchange factor 3 (Homo sapiens) (O95398 whole entry, looked up): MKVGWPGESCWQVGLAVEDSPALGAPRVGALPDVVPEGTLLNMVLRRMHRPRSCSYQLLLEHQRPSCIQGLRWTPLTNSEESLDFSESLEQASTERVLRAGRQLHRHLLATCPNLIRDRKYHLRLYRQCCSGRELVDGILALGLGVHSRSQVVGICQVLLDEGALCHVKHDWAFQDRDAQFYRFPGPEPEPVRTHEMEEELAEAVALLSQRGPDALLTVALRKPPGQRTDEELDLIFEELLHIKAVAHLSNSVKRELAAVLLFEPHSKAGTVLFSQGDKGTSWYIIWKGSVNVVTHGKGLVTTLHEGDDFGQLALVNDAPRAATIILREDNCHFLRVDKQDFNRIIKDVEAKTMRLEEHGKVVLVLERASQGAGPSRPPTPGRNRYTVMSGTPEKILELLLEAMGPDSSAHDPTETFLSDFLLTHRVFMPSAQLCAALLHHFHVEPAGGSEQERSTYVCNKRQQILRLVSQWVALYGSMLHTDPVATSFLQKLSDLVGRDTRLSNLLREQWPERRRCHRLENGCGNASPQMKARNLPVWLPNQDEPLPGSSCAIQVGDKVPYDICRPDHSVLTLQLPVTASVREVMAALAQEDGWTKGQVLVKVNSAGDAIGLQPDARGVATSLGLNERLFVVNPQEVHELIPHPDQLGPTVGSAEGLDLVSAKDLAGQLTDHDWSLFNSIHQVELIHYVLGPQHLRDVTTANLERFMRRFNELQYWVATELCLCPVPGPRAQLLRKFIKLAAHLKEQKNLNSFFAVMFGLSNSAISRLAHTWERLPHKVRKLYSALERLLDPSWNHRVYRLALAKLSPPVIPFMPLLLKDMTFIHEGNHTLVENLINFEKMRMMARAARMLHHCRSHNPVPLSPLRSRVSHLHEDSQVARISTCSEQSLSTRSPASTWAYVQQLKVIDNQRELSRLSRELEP
structure (smiles),measurement,setting,value
Cc1ccccc1C(=O)c1ccc(Nc2ccc(Br)cc2N)cc1Cl,Potency,[1],inactive
same,Potency,[2],15.1 µM (active)
same,Potency,[3],10.7 µM (active)
same,Potency,[4],16.6 µM (active) and 5.78 µM (active)
same,Potency,[5],10.5 µM (active) and 9.2 µM (active)
C[C@@H](O[C@H]1OCCN(Cc2n[nH]c(=O)[nH]2)[C@@H]1c1ccc(F)cc1)c1cc(C(F)(F)F)cc(C(F)(F)F)c1,Potency,[1],inactive
same,Potency,[6],inactive
same,Potency,[7],inactive
same,Potency,[8],inactive
same,Potency,[9],22.1 µM (active)
CN(C)c1ccc(-c2nc3ncc(Cl)c(N4CCN(CC(=O)Nc5nccs5)CC4)c3[nH]2)cc1,Potency,[1],inactive
same,Potency,[2],inactive
same,Potency,[3],0.536 µM (active)
CC1=C(C(=O)Nc2cc3cn[nH]c3cc2F)C(c2ccc(C(F)(F)F)cc2)CC(=O)N1 (centres undefined),Potency,[1],inactive
same,Potency,[3],19 µM (active)
OC[C@H]1O[C@@H](OCCc2ccc(O)cc2)[C@H](O)[C@@H](O)[C@H]1O,Potency,[1],inactive
same,outcome,[10],inactive
same,Potency,[3],inactive
CCCCCCCCCCCCCCCC(=O)O[C@H]1[C@@H](O)[C@@H](O)[C@@H]([C@H](NC(=O)[C@@H]2C[C@@H](CCC)CN2C)[C@H](C)Cl)O[C@@H]1SC,Potency,[1],inactive
same,Potency,[6],inactive
same,Potency,[5],inactive
Cc1nc2c([nH]1)CCN(C(=O)c1ccc(NC(=O)c3ccccc3-c3ccccc3)cc1)c1ccccc1-2,Potency,[1],inactive
same,Potency,[2],4.77 µM (active)
same,Potency,[3],inactive
CCCCCCCCCCCCCC(=O)N[C@H](CO)[C@H](O)c1ccc([N+](=O)[O-])cc1,Potency,[1],inactive
same,Potency,[6],inactive
same,Potency,[5],inactive
O=C(Nc1ncc(SCCN2CCCC2)s1)[C@]1(c2ccc(S(=O)(=O)C3CC3)cc2)C[C@@H]1C1CCCCC1,Potency,[1],inactive
same,Potency,[4],20.6 µM (active)
